Data taken from PubChem BioAssay (NCI).
This is part of a sample that, as a whole, favours compounds with a hit. Of some 83,000 tested, about 20% had one in any assay.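 Activity criterion: percent growth below 10, measured after cells in 96-well plates were exposed to a single compound concentration for 48 hours.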 A number with no mark means an inactive call. Active and inactive are the calls of the source.

Assays:
Assay in all cases: NCI-60 one-dose screen, 48 h (100 = growth as untreated, 0 = no growth, -100 = all killed)
HT29 colon = settings: 10 µM unless noted
SNB-75 CNS = settings: 10 µM unless noted
SNB-19 CNS = settings: 10 µM unless noted
U251 CNS = settings: 10 µM unless noted
PC-3 prostate = settings: 10 µM unless noted
SK-MEL-5 melanoma = settings: 10 µM unless noted
UACC-62 melanoma = settings: 10 µM unless noted
LOX IMVI melanoma = settings: 10 µM unless noted
SK-MEL-28 melanoma = settings: 10 µM
SK-MEL-2 melanoma = settings: 10 µM unless noted
EKVX NSCLC = settings: 10 µM unless noted
SN12C renal = settings: 10 µM unless noted
UO-31 renal = settings: 10 µM unless noted
TK-10 renal = settings: 10 µM unless noted
ACHN renal = settings: 10 µM unless noted
CAKI-1 renal = settings: 10 µM unless noted
A498 renal = settings: 10 µM unless noted
CCRF-CEM leukemia = settings: 10 µM unless noted
MOLT-4 leukemia = settings: 10 µM unless noted
SR leukemia = settings: 10 µM unless noted

| SMILES | growth (HT29 colon) | growth (SNB-75 CNS) | growth (SNB-19 CNS) | growth (U251 CNS) | growth (PC-3 prostate) | growth (SK-MEL-5 melanoma) | growth (UACC-62 melanoma) | growth (LOX IMVI melanoma) | growth (SK-MEL-28 melanoma) | growth (SK-MEL-2 melanoma) | growth (EKVX NSCLC) | growth (SN12C renal) | growth (UO-31 renal) | growth (TK-10 renal) | growth (ACHN renal) | growth (CAKI-1 renal) | growth (A498 renal) | growth (CCRF-CEM leukemia) | growth (MOLT-4 leukemia) | growth (SR leukemia) |
| --- | --- | --- | --- | --- | --- | --- | --- | --- | --- | --- | --- | --- | --- | --- | --- | --- | --- | --- | --- | --- |
| CC(=O)c1ccc2oc(=O)n(Cc3ccc(C#N)cc3)c(=O)c2c1 | 112% | 87.3% | 104% | 105% | 97.5% | 105% | 97.9% | 97.8% | 104% | 101% | 101% | 99.3% | 85.6% | 103% | 104% | 94.6% | 91.1% | 106% | 107% | 109% |
| Cc1ccccc1CNC(=O)C1CN(c2ccc(Cl)cc2)N(c2ccc(Cl)cc2)C1=O (stereo not given) | 77% | 88% | 89.5% | 89.7% | 72.8% | 86.2% | 60.8% | 92.9% | 91% | 91.8% | 91.8% | 90.8% | 64.1% | 91.3% | 87.4% | 71.6% | 86.2% | 84.3% | 81.1% | 59.8% |
| Nc1nc(-c2ccccc2Br)nn1-c1nc2ccccc2s1 | 101% | 96.7% | 97.2% | 107% | 103% | 104% | 96.6% | 106% | 103% | 96.7% | 92.2% | 100% | 105% | 118% | 98.3% | 97.2% | 101% | 101% | 88.3% | 81.5% |
| Cn1nc(C(C)(C)C)cc1NC(=O)Cc1ccc(/C=C2\C(=O)Nc3ccccc32)cc1 | 58.4% | 75.1% | 63.9% | 55.5% | 42.1% | 5.57% (active) | 41% | 53.8% | 76.7% | 54.3% | 49.1% | 62% | 52.5% | 91.2% | 37.4% | 45.5% | 62.9% | 35.8% | 6.12% (active) | 34.9% |
| COc1ccc(N(C)c2nc(N)nc3sc4c(c23)CCCC4)cc1 | -4.37% (active) | 51.3% | 23.8% | 15.8% | 27% | -24.9% (active) | 42.9% | 22.6% | 55% | 16.6% | 61% | 24.2% | 38.5% | 45.1% | 26.7% | 25.6% | 0.565% (active) | 9.1% (active) | 11.6% | 6.49% (active) |
| CCOC(=O)c1sc(-c2ccc(OS(=O)(=O)c3cccs3)c(C=O)c2)nc1C | 1.93% (active) | 4.62% (active) | 5.38% (active) | 2.52% (active) | 11.1% | -88.9% (active) | 2.43% (active) | -48.2% (active) | 27.4% | 28.6% | 33.6% | 1.55% (active) | -4.34% (active) | 12.2% | 0.377% (active) | 2.41% (active) | 31.4% | 7.57% (active) | -7.85% (active) | 3.44% (active) |
| O=C(Cn1cc(COc2ncnc3c2cnn3-c2ccccc2)nn1)Nc1ccccn1 | 110% | 71.9% | 90.8% | 95.7% | 90.3% | 92.3% | 80.8% | 93.8% | 97.3% | 101% | 86.2% | 94.6% | 62.7% | 115% | 91.1% | 86.6% | 78.7% | 96.7% | 89.9% | 101% |
| COc1cccc(/C(C#N)=C/c2nc3c(N4CCOCC4)nc(Cl)nc3n2C)c1 | -49.8% (active) | -17.2% (active) | 55.6% | -15.1% (active) | -27.4% (active) | 4.5% (active) | -62.3% (active) | -88.2% (active) | -77.5% (active) | -29.7% (active) | -77.3% (active) | 12.8% | -95.9% (active) | -65.6% (active) | -98% (active) | -92.1% (active) | -2.48% (active) | 2.67% (active) | -19.4% (active) | 5.6% (active) |
| O=C(Cn1cc(COc2ncnc3c2cnn3-c2ccccc2)nn1)Nc1cccc2ccccc12 | 102% | 74.9% | 88.4% | 96.7% | 95.8% | 92.5% | 83.9% | 97.5% | 100% | 113% | 85.5% | 96.8% | 99.8% | 108% | 91% | 90.6% | 88.8% | 96.6% | 94.8% | 101% |
| O=C(c1nc2ccccc2[nH]1)C1C(c2ccc(F)cc2)C2CC3CCCCC3N2[C@@]12C(=O)Nc1ccc(Cl)cc12 (stereo not given in full) | 24.9% | 36.7% | 54.1% | 51.2% | 35.4% | 47.3% | 55.1% | 46% | 61% | 65.8% | 39.5% | 52% | 30.9% | 72.9% | 43.1% | 54.8% | 39.8% | 33.3% | 11.4% | 21% |
| O=C1/C(=C/c2ccc(O)cc2)COc2ccc(O)cc21 | 98.3% | 96.4% | 99.9% | 80% | 94.3% | 102% | 92.8% | 70.1% | 105% | 114% | 106% | 96.7% | 87.5% | 115% | 96.5% | 103% | 103% | 76.7% | 93.7% | 33% |
| Oc1[nH]c2ccccc2c1N=Nc1nnc2n1N=C(c1ccccc1)CS2 | 72.5% | 65.1% | 83.6% | 50.4% | 81% | 95.6% | 99.8% | 93.4% | 97% | 87.6% | 87.7% | 99.1% | 100% | 94% | 94.8% | 79.4% | 92.9% | 96.6% | 88% | 77.3% |
| COc1cc(/C=C2\CCC/C(=C\c3cc(CN4CCOCC4)c(O)c(OC)c3)C2=O)cc(CN2CCOCC2)c1O | 3.44% (active) | 4.53% (active) | 52.8% | 22% | 39.9% | 52.3% | 40% | 13.3% | 58.7% | 62.7% | 54.3% | 29.3% | 52.6% | 53.8% | 25.1% | 46.1% | 58.6% | 14.8% | 11% | 38% |
| COc1cc(/C=C2\CN(C)C/C(=C\c3cc(CN4CCOCC4)c(O)c(OC)c3)C2=O)cc(CN2CCOCC2)c1O | 6.39% (active) | 26.3% | 58.5% | 20.7% | 60.8% | 72.3% | 35.8% | 11.7% | 77.3% | 72.2% | 80.6% | 35% | 76.6% | 91.9% | 47.5% | 82.7% | 81.8% | 32.1% | 30% | 32.6% |
| COC(=O)/C(CCC=C(C)C)=C1\[C@@H](OC(C)=O)C[C@@]2(C)[C@H]1C[C@@H](O)[C@H]1[C@@]3(C)CC[C@H](NCc4ccccc4)[C@@H](C)[C@@H]3CC[C@@]12C | 14.8% | 65.1% | 81.9% | 49.2% | 31.3% | 59.4% | 69.3% | 47.3% | 74.6% | 94.4% | 63% | 75.6% | 47.5% | 111% | 79.2% | 72.5% | 98.1% | 50.9% | 28.1% | 0.245% (active) |
